Common to all, as to set-up: scale not given: direction of the effect not stated beside the values
For experiment [1], the target named is Protein translocase subunit SecA (Escherichia coli (strain K12)) (UniProt P10408). In words: Assay to Identify E. coli SecA ATPase Inhibitors. Type of experiment: functional. The settings on record: 30 µM.
Experiment [2] has as its target T1, Ubiquitin-activating enzyme e1, putative (Leishmania donovani (strain BPK282A1)) (UniProt E9BSI1).
T1 sequence (whole entry): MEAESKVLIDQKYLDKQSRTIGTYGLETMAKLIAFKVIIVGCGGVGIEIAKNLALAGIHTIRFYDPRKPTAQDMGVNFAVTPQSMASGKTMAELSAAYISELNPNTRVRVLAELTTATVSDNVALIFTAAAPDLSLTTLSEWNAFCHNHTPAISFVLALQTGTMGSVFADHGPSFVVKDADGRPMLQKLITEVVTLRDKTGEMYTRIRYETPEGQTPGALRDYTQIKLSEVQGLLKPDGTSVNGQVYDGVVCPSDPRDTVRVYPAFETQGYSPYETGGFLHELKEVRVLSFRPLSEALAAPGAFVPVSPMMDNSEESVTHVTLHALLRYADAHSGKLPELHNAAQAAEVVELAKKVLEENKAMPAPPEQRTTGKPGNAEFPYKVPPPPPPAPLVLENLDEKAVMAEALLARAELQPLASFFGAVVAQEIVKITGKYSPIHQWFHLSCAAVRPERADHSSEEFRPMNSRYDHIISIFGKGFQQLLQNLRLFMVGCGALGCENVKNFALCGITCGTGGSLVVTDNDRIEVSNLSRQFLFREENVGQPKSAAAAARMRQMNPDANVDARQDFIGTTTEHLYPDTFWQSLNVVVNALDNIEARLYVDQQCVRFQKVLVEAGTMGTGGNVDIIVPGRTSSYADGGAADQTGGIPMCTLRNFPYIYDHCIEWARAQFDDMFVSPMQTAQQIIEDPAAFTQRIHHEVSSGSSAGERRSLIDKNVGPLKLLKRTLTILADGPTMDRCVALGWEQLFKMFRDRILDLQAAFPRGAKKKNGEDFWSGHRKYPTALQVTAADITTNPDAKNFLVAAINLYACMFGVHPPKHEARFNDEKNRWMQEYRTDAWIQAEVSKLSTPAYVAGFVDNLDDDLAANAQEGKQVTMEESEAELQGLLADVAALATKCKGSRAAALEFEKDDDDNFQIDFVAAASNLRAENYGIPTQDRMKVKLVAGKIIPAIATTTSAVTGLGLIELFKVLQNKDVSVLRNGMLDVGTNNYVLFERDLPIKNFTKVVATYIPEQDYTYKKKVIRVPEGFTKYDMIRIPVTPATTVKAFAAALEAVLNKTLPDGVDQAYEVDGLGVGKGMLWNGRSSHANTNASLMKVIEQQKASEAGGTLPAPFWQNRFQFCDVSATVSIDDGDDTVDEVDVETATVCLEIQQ
The experiment in a line: Leishmania donovani Ubiquitin Activating Enzyme (LdE1). It counts as functional. Conditions: 30 µM.

Experiment [3] deals with AMP-activated protein kinase, AMPK (Homo sapiens) (UniProt P54646+O43741+P54619+Q9UGJ0+Q9Y478+Q13131+Q9UGI9). In words: AMP-dependent Kinase enzyme assay. An in vitro enzyme assay that detects ADP turnover that is directly proportional to AMPK activity. This uses naive AMPK that is activated during the assay with MK-8722. Conditions: 30 µM. It counts as functional.
The target in experiment [4] is Sialic acid-binding Ig-like lectin 9 (Homo sapiens) (UniProt Q9Y336). In words: Hs-Siglec9 ALPHAscreen SOP 20170721. The settings on record: 10 µM. Background: In Alpha technology, singlet oxygen from a donor bead excites a nearby acceptor bead.
In experiment [5] the test system is Trypanosoma cruzi. The experiment in a line: Trypanosoma cruzi phosphomannomutase and mannose-1-phosphate guanylyltransferase assay. The settings on record: 10 µM. Type of experiment: functional.
In experiment [6] the target is T2, Arginase-2, mitochondrial (Homo sapiens) (UniProt P78540).
T2 sequence (whole entry): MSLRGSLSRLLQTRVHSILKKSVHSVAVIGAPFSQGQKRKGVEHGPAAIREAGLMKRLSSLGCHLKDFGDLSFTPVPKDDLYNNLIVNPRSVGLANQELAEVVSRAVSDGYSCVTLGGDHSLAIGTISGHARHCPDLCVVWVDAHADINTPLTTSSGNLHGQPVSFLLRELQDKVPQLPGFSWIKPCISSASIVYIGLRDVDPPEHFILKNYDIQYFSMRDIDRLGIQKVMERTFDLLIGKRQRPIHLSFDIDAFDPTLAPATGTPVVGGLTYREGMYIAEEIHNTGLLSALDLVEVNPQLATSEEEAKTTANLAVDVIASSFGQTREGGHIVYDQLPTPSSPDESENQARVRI
The experiment in a line: in vitro enzyme assay to detect the production of urea directly proportional to the activity of Arginase II. Note: in the data most compounds retested in dose-response had high values. Conditions: 33.3 µM. It counts as functional.

Experiment [7] deals with T3, Proteasome subunit beta (Trypanosoma cruzi) (UniProt O96673).
T3 sequence (whole entry): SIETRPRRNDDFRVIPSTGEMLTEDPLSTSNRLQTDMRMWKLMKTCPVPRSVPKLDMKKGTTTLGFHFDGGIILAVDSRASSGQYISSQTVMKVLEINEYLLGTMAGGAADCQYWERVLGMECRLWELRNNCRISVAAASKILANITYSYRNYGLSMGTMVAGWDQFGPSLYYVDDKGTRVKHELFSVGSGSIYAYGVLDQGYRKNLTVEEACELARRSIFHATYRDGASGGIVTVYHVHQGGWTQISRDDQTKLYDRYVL
The experiment in a line: Trypanosoma cruzi proteasome chymotrypsin-like activity (TcProtChymo) assay. Note: in the data most compounds retested in dose-response had high values. Type of experiment: functional. Conditions: 9.37 µM.

The species entered for experiment [8] is Homo sapiens. In words: To identify inhibition of the IFN signalling (Jak-Stat) pathway via expression of an eGFP reporter gene under the control of an IFN-stimulated response element (ISRE) containing MxA promoter. Type of experiment: functional. The settings on record: 30 µM. In general terms: Reporter assays use an easily measured gene product as a stand-in for the process of interest.

Experiment [9] concerns the target T4, Tyrosyl-tRNA synthetase, putative (Trypanosoma cruzi (strain CL Brener)) (UniProt Q4DSP6).
T4 sequence (whole entry): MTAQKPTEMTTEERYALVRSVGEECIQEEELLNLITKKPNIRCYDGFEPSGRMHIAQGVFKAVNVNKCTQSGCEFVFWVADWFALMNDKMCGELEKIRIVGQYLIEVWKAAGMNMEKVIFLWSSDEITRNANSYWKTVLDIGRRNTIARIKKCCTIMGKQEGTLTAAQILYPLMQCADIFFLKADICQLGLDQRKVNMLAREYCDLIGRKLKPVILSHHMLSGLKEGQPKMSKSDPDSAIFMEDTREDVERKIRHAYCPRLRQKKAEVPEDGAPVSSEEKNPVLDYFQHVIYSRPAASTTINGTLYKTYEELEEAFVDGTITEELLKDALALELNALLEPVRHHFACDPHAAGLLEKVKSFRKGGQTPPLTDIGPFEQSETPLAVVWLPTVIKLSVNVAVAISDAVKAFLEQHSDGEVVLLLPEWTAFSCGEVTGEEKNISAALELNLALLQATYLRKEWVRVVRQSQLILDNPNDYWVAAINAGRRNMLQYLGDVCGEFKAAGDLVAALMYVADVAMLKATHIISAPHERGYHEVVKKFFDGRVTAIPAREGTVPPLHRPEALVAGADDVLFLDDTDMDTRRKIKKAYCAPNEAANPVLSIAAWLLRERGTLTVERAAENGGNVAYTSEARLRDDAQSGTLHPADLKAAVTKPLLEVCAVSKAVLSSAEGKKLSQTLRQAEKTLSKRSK
In words: Trypanosoma cruzi tyrosyl tRNA synthetase (TcYRS) _High Tyrosine SOP. Note: in the data most compounds retested in dose-response had high values. Conditions: 30 µM. Type of experiment: functional.

Experiment [10] deals with T4, Tyrosyl-tRNA synthetase, putative (Trypanosoma cruzi (strain CL Brener)). The experiment in a line: Trypanosoma cruzi tyrosyl tRNA synthetase (TcYRS) SOP. Type of experiment: functional. The settings on record: 30 µM.
Experiment [11] deals with Chromo domain-containing protein 1 (Saccharomyces cerevisiae (strain ATCC 204508 / S288c) (Baker's yeast)) (UniProt P32657). In words: ScCHD-1 Enzyme Inhibition Assay. Note: in the data most compounds retested in dose-response had high values. It counts as functional. Conditions: 30 µM.

For some assays here: Entries with a potency or affinity are not part of this list.

Sequence of Protein translocase subunit SecA (Escherichia coli (strain K12)) (P10408 whole entry): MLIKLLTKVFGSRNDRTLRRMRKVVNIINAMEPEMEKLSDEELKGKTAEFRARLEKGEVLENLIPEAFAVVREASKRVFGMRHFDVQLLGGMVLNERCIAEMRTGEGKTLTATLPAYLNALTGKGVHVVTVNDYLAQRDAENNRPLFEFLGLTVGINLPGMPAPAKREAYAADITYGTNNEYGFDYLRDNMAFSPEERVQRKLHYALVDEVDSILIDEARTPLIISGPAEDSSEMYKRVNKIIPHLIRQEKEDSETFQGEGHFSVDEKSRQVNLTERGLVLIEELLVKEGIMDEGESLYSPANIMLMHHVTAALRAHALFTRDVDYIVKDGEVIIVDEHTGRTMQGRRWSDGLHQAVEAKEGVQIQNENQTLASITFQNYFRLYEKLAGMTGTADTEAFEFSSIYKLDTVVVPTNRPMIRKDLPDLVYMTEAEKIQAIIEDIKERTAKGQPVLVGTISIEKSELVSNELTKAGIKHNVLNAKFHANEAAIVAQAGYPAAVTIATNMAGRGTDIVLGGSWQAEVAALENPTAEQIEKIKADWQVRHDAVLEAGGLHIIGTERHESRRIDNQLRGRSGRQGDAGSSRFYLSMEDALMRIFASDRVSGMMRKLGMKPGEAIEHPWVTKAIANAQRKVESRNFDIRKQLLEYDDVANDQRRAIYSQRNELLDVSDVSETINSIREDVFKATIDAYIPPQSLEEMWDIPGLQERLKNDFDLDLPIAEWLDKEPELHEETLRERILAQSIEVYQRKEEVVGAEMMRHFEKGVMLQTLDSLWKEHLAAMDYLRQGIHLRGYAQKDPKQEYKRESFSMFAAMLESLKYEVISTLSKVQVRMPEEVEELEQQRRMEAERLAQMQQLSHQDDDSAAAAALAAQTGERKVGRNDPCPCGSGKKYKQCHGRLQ
Sequence of Chromo domain-containing protein 1 (Saccharomyces cerevisiae (strain ATCC 204508 / S288c) (Baker's yeast)) (P32657 whole entry, the tested form may be a part): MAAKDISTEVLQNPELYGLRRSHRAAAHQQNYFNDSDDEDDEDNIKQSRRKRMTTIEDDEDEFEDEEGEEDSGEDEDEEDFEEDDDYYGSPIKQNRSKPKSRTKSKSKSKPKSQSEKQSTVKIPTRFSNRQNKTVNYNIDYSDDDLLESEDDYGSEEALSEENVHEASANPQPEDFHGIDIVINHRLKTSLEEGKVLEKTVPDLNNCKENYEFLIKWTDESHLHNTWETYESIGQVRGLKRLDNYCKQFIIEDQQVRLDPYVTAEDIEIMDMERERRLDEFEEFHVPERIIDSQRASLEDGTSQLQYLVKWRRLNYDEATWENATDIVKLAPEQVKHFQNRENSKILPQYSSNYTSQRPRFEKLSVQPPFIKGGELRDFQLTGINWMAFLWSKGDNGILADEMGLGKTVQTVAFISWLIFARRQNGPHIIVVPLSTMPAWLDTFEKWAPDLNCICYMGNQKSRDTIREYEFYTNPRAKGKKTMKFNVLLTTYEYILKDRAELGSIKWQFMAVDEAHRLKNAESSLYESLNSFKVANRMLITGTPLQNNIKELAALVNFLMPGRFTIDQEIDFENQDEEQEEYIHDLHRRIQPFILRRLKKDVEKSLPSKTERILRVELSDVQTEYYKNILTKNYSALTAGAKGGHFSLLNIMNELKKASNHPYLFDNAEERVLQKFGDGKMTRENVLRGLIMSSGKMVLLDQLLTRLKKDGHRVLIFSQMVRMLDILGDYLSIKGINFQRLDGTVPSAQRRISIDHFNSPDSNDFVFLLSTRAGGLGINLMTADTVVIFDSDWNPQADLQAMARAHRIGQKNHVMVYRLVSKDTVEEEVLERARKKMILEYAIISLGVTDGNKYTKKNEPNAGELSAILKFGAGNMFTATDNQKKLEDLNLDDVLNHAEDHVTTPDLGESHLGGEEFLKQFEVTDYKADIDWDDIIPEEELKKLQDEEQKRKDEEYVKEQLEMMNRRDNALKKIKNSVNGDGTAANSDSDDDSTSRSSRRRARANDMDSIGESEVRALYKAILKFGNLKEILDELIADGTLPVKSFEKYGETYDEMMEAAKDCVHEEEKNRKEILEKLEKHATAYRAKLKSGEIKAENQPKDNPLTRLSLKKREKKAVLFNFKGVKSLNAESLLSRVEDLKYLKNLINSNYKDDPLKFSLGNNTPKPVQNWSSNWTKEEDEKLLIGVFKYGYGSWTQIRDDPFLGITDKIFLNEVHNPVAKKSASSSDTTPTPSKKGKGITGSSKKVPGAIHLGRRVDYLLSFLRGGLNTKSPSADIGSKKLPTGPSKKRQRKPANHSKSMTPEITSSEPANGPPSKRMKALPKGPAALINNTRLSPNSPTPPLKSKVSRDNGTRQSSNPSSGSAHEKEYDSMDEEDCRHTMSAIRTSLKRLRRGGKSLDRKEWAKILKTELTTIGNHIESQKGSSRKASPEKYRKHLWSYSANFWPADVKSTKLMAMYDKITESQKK
Sequence of Sialic acid-binding Ig-like lectin 9 (Homo sapiens) (Q9Y336 whole entry): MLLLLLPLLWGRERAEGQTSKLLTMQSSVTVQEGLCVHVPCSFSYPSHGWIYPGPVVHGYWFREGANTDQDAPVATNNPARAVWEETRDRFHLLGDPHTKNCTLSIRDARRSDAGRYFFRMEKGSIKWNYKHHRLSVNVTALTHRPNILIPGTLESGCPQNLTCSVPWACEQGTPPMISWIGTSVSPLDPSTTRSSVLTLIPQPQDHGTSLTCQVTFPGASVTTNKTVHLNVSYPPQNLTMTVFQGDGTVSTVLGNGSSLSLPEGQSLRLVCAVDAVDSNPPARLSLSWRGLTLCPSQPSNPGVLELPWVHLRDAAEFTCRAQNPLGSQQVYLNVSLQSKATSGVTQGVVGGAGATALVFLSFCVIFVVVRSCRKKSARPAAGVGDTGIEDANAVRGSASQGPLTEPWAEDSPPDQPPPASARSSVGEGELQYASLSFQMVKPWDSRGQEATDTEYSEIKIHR

Regarding `CCOC(=O)C1CCCN(c2ccc(-c3nc(C)no3)cn2)C1` (stereo not given), the Percent Effect in experiment [1] was -4.99%; in experiment [2], 8%; in experiment [3], -4.16%; in [4], 19.1%; in experiment [5], 5.36%; in [6], 6.25%. Also, the Percent Effect in experiment [7] is 0%; in experiment [8], 1.88%; in experiment [9], 3.83%; in experiment [10] it was 11.1%; in experiment [11], -6.07%.

For `Cc1nc(CSCCC(=O)NCc2cccnc2N(C)C)cs1`, the Percent Effect in [1] was -0.871%; in [2], 20.2%; in experiment [3] it was -1.17%; in experiment [4], -7.06%; in [5] it was 5.38%; in [6] it was 4.56%. Moreover, the Percent Effect was 7.45% in experiment [7]; 5.3% in [8]; 6.4% in experiment [9]; 24.1% in [10]; -7.54% in experiment [11].

For the molecule `NS(=O)(=O)CCNC(=O)c1nnn(-c2ccccc2)c1C1CC1`, the Percent Effect in experiment [1] was 0.0352%; in [2], 2.7%; in experiment [3] it was 0.144%; in experiment [4], -1.59%; in experiment [5] it was -8.4%; in experiment [6], 2.92%. The Percent Effect in experiment [7] was 12.1%; in [8], 1.92%; in experiment [9], 4.95%; in experiment [10] it was 6.1%; in experiment [11], -4.86%.

Consider `O=C(CCc1ccsc1)N1CCC(Cc2ccc(CO)cc2)C1` (stereo not given), for which the Percent Effect in [1] is 2.19%; in [2], 4.17%; in experiment [3], -0.478%; in experiment [4], -3.78%; in [5] it was -6.9%; in experiment [6], 3.53%. Besides, the Percent Effect in experiment [7] was 12.5%; in experiment [8], -1.24%; in experiment [9] it was 3.16%; in [10] it was 7.69%; in [11] it was -1.32%.

Regarding `Cc1ncsc1CN1CC[C@H]2OCC[C@@]2(C(=O)NC(C)C)C1`, the Percent Effect in experiment [1] is -3.99%; in experiment [2], 0%; in [3], 6.03%; in experiment [4] it was -6.45%; in experiment [5], -3.25%; in experiment [6], 0.645%. Further, the Percent Effect was 0.87% in [7]; 30.1% in experiment [8]; -1.06% in [9]; -8.97% in [10]; 0.0917% in [11].

In the case of `Cc1ccc(C(=O)N2CC[C@@H]3[C@H]2CCC(=O)N3c2ccccc2)o1`, the Percent Effect in [1] was -2.77%; in experiment [2] it was 2.67%; in [3] it was 14%; in [4], -0.294%; in experiment [5] it was 0.591%; in experiment [6] it was 0.233%. Also, the Percent Effect is -2.03% in experiment [7]; 12.1% in [8]; 7.45% in experiment [9]; 11.5% in [10]; 1.89% in [11].

`CC(=O)Nc1ccc(CNC2CC(=O)N(Cc3cccc(F)c3)C2)cc1` (stereo not given): the Percent Effect was -2.91% in experiment [1]; 0% in [2]; -1.25% in experiment [3]; 1.06% in experiment [4]; -2.7% in experiment [5]; -3.33% in experiment [6]. Besides, the Percent Effect in experiment [7] is 1.55%; in [8], -18.6%; in experiment [9], 2.65%; in experiment [10], 7.32%; in [11], -0.408%.

Take `CCn1nc(C)c2nc(C(C)C)nc(N3CCCCC3)c21`: the Percent Effect in [1] was -3.55%; in experiment [2] it was 2.6%; in experiment [3], 1.61%; in experiment [4], 3.47%; in experiment [5], -5.8%; in experiment [6], -9.65%. For the same molecule, the Percent Effect in experiment [7] was 1.5%; in experiment [8], 5.04%; in [9] it was 3.23%; in [10] it was 6.17%; in experiment [11] it was -0.27%.

`CN1CCN(C(CNC(=O)CCn2cccn2)c2cccs2)CC1` (stereo not given): the Percent Effect in [1] was 1.81%; in experiment [2] it was -2.67%; in [3], -4.22%; in [4], 0.224%; in experiment [5], -3.6%; in experiment [6] it was 4.17%. The Percent Effect is 6.63% in experiment [7]; 5.37% in [8]; 2.73% in [9]; 3.7% in [10]; 2.11% in experiment [11].

Take `CC(C)(C)c1nc(CN2CCC(c3nc4cc(Cl)ccc4o3)CC2)no1`: the Percent Effect in experiment [1] is 0.762%; in [2] it was 13.5%; in experiment [3], 3.19%; in [4], 22.6%; in [5] it was 7.92%; in experiment [6] it was 4.76%. Besides, the Percent Effect in [7] was 7.76%; in experiment [8] it was 10.2%; in experiment [9] it was 2.65%; in experiment [10] it was 0%; in [11] it was -5.62%.

For the origin of these results see ChEMBL document CHEMBL3988442, “University of Dundee, Small-Polar-MMV Screening Library” (2021).
